In the library only some 21% were active in any assay of this set; here they are far more common.
CHX counter: counter-screen hit for Shiga toxin inhibitors, cycloheximide. AID 2314. max response, %. cell reporter, cycloheximide protein synthesis inhibition counterscreen. actives 12% (n = 300,000); in the data active = max response mostly above about 13%, no sharp cut-off; inactive = mostly below about 14%; also: read at 38.3 µM for the half of the compounds with a filed dose; 0% is about no effect
NS1 inh: blocks influenza NS1 protein function. actives 0.4% (n = 270,000). Potency, µM (titrated, usually from 46.1 µM), inactives show at the highest dose activity, positive = more growth. AID 2326; calls by dose curve; also: potency is read from the fitted curve at half-maximal effect; actives are rising curves; nearly all actives have a fitted effect of over 50% in size
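Compounds were scored for reversing the slow growth caused by influenza A NS1 in S. cerevisiae, measured by optical density at 600 nm. Assay medium contained 2% galactose at pH 6.0; NS1-free yeast of the same strain were the positive control.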
Pf growth 48h: P. falciparum growth inhibition at 48 hours (one generation). P. falciparum luciferase growth in erythrocytes, 48 h. Potency, µM (highest dose often 28.7 µM), for inactives: at the highest dose activity change, negative = inhibition, hits mostly inhibitors. actives 5.9% (n = 310,000). AID 504832; also: potency is read from the fitted curve at half-maximal effect; % is scaled to controls: 0 for no effect and ±100 for the full control effect
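Growth was read as firefly luciferase luminescence after a 48 h, 37 C, 5% CO2 exposure of compounds to reporter-bearing P. falciparum cultures (0.1% parasitemia, 2% hematocrit final) in Albumax-supplemented RPMI 1640.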
Pf growth 96h: P. falciparum growth inhibition at 96 hour, primary screen for plastid delayed-death inhibitors; P. falciparum luciferase reporter growth, 96 h; Potency, µM (top dose mostly 28.7 µM), without a hit: top-dose activity change, negative = inhibition, actives largely listed as inhibitors; actives 6.9% (n = 320,000); also: potency is read from the fitted curve at half-maximal effect; % is scaled to controls: 0 for no effect and ±100 for the full control effect
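Luminescence readout: decreased luciferase signal marks inhibited growth of reporter-expressing P. falciparum in infected red cells (2% hematocrit, 0.05% parasitemia final), exposed to compound two generations (96 h, 37 C, 5% CO2).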
Shiga inhibitor: blocks Shiga toxin action in Vero cells; Vero cells, Shiga toxin protein synthesis inhibition reporter; inhibition, % at 38.7 µM; actives 9.2% (n = 290,000); AID 2315; in the data active = inhibition mostly above about 28%, no sharp cut-off; inactive = mostly below about 43%; also: 0% is about no effect
* hit, by the source's call. Unless noted, calls follow the shape of the dose curve; as a rule, active = well fitted inhibition curve with a large enough effect; inconclusive = small, poorly fitted or top-dose-only effect, or another doubt; inactive = no such curve, though single readings can be large or run the other way.

Cc1ccc(O)c(-c2cc(C(=O)Nc3ccc(S(=O)(=O)N4CC(C)OC(C)C4)cc3)[nH]n2)c1 (stereo unspecified) was read as CHX counter 5, NS1 inh -33%, Pf growth 48h 0.52µM*, Pf growth 96h 292% and Shiga inhibitor -9.
Screening Cc1ccc(OCCN(C)C(=O)C2CCC(=O)N(Cc3ccccc3F)C2)cc1 (stereo unspecified) returned CHX counter -1, NS1 inh -7%, Pf growth 48h -7%, Pf growth 96h 1% and Shiga inhibitor -27.
CCOC(=O)[C@H]1[C@H]2COc3ccc(OC)cc3[C@@H]2N2C(=O)CN(CCc3c[nH]c4ccccc34)C(=O)[C@@]12C was read as Pf growth 48h 13µM* and Pf growth 96h inconclusive.
For Cc1csc(SCc2nc3scc(-c4ccccc4)c3c(=O)[nH]2)n1 the results were CHX counter -2, NS1 inh 2%, Pf growth 48h inconclusive, Pf growth 96h -18% and Shiga inhibitor 24.
Cc1ccc(C)n1-c1ccc(C(=O)Nc2ccccc2)cc1 was read as CHX counter 34*, NS1 inh 16%, Pf growth 48h inconclusive, Pf growth 96h inconclusive and Shiga inhibitor 98*.
Screening O=c1c2ccccc2nc(-c2ccccc2)n1CCCN1CCOCC1 returned CHX counter -3, NS1 inh -10%, Pf growth 48h -3% and Shiga inhibitor 31.
Screening Fc1cccc(NC(=S)NC2CCCCCCC2)c1 returned CHX counter 35*, NS1 inh -106%, Pf growth 48h inconclusive, Pf growth 96h 80% and Shiga inhibitor 75*.
`CC(=O)c1c(C(C)=O)c(C)n(-c2ccc(O)cc2)c1C` gave CHX counter 1, NS1 inh 5%, Pf growth 48h 9%, Pf growth 96h 0% and Shiga inhibitor -13.
CCCNC(=O)Cn1c(=O)/c(=C\c2ccc(-c3cccc([N+](=O)[O-])c3)o2)s/c1=C\C(=O)C(C)(C)C was read as CHX counter -1, NS1 inh 6%, Pf growth 48h 1.7µM*, Pf growth 96h 1.3µM* and Shiga inhibitor 8.
For O=C(CC(=O)c1ccccc1O)c1ccc(F)cc1 the results were CHX counter 49*, NS1 inh -244%, Pf growth 96h inconclusive and Shiga inhibitor 70*.
`O=C(/C=C/c1ccccc1)NC1CCS(=O)(=O)C1` (stereo unspecified) gave CHX counter 7, NS1 inh 12%, Pf growth 48h 3%, Pf growth 96h 0% and Shiga inhibitor -3.
`Cn1c(-c2ccccc2)c(C=O)c2ccccc21` gave CHX counter 7, NS1 inh -9%, Pf growth 48h 0%, Pf growth 96h inconclusive and Shiga inhibitor 71.
For CC1CCN(C(=O)c2cc(-c3ccco3)on2)CC1 the results were CHX counter 27*, NS1 inh -12%, Pf growth 48h 98%, Pf growth 96h 42% and Shiga inhibitor 66*.
For Cn1cccc1/C=N/N1CCN(Cc2cccc3ccccc23)CC1 the results were CHX counter -1, NS1 inh 1%, Pf growth 48h -6%, Pf growth 96h 2% and Shiga inhibitor 11.
Screening CC(=O)c1cc(C)ccc1OC(=O)CN1C(=O)c2ccccc2C1=O returned CHX counter 0, NS1 inh -6%, Pf growth 48h -20%, Pf growth 96h 7% and Shiga inhibitor 11.
Screening O=C(Nc1cnn(Cc2ccc(F)cc2)c1)c1cc(-c2ccco2)on1 returned CHX counter 12*, Pf growth 48h 13%, Pf growth 96h inconclusive and Shiga inhibitor 13.
For O=C(O)C1CC(=O)n2c(nc3ccccc32)S1 (stereo unspecified) the results were CHX counter 1, NS1 inh -3%, Pf growth 48h 2% and Shiga inhibitor 26.
`O=C(N/N=C/c1ccc(O)cc1)c1ccncc1` gave CHX counter 9.8*, NS1 inh 12%, Pf growth 48h -8%, Pf growth 96h 5% and Shiga inhibitor 21.
Screening CCN(CC)S(=O)(=O)c1ccc(NC(=O)CCC2CCCCC2)cc1 returned CHX counter 6, NS1 inh -8%, Pf growth 48h inconclusive and Shiga inhibitor 47.
Screening COCCN(Cc1cn(C)nc1-c1ccc(Oc2ccccc2)cc1)C(C)C returned CHX counter 1, NS1 inh 2%, Pf growth 48h -1%, Pf growth 96h inconclusive and Shiga inhibitor -7.

Compound activity (PubChem BioAssay)
